From PubChem BioAssay (EPA / NIEHS)
Results filed as inconclusive are left out. Active and inactive are the calls of the source. How the source made its calls: active means hit-call score of the fitted dose curve at least 0.9, where 1 is the maximum; inconclusive means response in the unintended direction; inactive means score below 0.9.

Each molecule was assayed on Broad substrate specificity ATP-binding cassette transporter ABCG2 (Homo sapiens) (UniProt Q9UNQ0) (assay: CLD_ABCG2_48hr: CellzDirect (CLD) Gene Expression Assay for ABC Transporter (ABCG2) at 48 hours (AID 2283704);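 on AC50: potency for induction of ABCG2 mRNA above the DMSO baseline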).
Protocol: CLD_48hr is a cell-based, multiplexed-readout assay that uses hepatocyte, a human liver primary cell, with measurements taken at 48 hours after chemical dosing in a 96-well plate.CLD_ABCG2_48hr is one of 16 assay component(s) measured or calculated from the CLD_48hr assay. It is designed to make measurements of mRNA induction, a form of inducible reporter, as detected with chemiluminescence signals by Quantitative Nuclease Protection Assay (qNPA) technology.Data from the assay component CLD_ABCG2_48hr was analyzed at the endpoint, CLD_ABCG2_48hr, in the positive analysis fitting direction relative to DMSO as the negative control and baseline of activity. Using a type of inducible reporter, gain-of-signal activity can be used to understand changes in the reporter gene as they relate to the gene ABCG2. Furthermore, this assay endpoint can be referred to as a primary readout. To generalize the intended target to other relatable targets, this assay endpoint is annotated to the transporter intended target family, where subfamily is ABC transporter.
Human hepatocyte cultures were treated daily for two consecutive days with fresh dosing solutions containing appropriate concentrations of the 320 ToxCast chemicals (chemical identities were blinded to CellzDirect and other ToxCast collaborators), vehicle control (0.2% DMSO), and positive control inducers as summarized in Table 1. Due to the large number of treatment groups and chemicals examined, the ToxCast chemicals were divided into two groups (spanning two independent cultures of hepatocytes from separate donor preparations (Hu778: ToxCast plates 1 and 2; Hu776: ToxCast plates 3 and 4). Each preparation of human hepatocyte cultures was treated with respective vehicle control, medium only control, set of six positive controls/reference chemicals for the five hepatic receptor pathways, and a subset of eight of the ToxCast chemicals (indoxacarb, pyrithiobac-sodium, norflurazon, cyhalofop-butyl, methomyl, thiram, acetochlor, and propiconazole). These replicate data, coupled with internal replicates designed within the blinded ToxCast chemical library, provided additional data to evaluate interindividual differences between hepatocyte preparations and their potential impact on chemical profiles.Cell morphology and integrity were evaluated using phase-contrast microscopy as an indicator of hepatocyte cell health (Tyson & Green, 1987). Cultures for each treatment group (i.e., media, vehicle [0.2% DMSO], positive control inducers [multiple concentrations], and the ToxCast chemicals [multiple concentrations]) were observed and cell morphology was assessed relative to vehicle control cultures at each harvest time point (0, 6, 24, or 48 h). […] Images were evaluated at the conclusion of the study to assess changes in cell integrity and account for the effects of chemical exposure on uncharacteristic changes in concentration-dependent gene expression profiles. The results from these determinations of apparent cytotoxicity were annotated (yes/no) alongside the corresponding qNPA data for reference.At the conclusion of each treatment period, hepatocyte cultures (96-well) were washed with 1 volume of HBSS, lysed by addition of 25 ul ArrayPlate lysis buffer (HTG, Tucson, AZ), and 70 ul/well of Denaturation Oil, denatured by incubation at 95C for 10 min, and frozen at approximately -70C until analysis by nuclease protection assay (qNPA) (Roberts et al., 2007). For qNPA analysis, cell lysates were thawed at 50C for approximately 30 min, qNPA probes were added, and samples were incubated at 95C for 10 min to begin the detection process by denaturing the target RNA, dissociating the duplexes and secondary structure hybridization. At the conclusion of the hybridization period, S1 nuclease reagent was added to each sample to digest all nonprotected nucleotides at 50C for 60-90 min. […]

Chain of Broad substrate specificity ATP-binding cassette transporter ABCG2 (Homo sapiens) (Q9UNQ0 whole entry, looked up): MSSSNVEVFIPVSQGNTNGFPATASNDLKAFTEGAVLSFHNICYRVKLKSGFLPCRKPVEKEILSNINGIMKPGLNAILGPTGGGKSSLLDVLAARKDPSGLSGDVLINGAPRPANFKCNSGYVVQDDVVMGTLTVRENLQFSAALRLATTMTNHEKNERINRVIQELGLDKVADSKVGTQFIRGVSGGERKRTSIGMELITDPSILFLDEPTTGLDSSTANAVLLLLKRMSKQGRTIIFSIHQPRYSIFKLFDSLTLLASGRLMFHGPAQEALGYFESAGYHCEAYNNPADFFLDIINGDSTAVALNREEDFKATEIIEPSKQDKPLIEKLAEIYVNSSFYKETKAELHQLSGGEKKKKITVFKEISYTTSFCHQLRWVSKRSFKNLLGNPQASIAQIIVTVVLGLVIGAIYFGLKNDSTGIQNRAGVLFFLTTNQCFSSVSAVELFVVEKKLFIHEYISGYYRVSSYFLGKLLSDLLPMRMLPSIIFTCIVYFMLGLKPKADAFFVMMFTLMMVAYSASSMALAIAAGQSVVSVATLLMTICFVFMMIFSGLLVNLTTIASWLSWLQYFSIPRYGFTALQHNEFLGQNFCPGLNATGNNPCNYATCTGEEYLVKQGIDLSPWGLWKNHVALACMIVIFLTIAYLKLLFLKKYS

Row | SMILES | AC50 | outcome
1 | C=CCOC(Cn1ccnc1)c1ccc(Cl)cc1Cl (centres undefined) | 34.9 µM (active) | –
2 | CCC(C)OC(=O)N1CCCCC1CCO (centres undefined) | – | inactive
3 | N#CSCSc1nc2ccccc2s1 | – | inactive
4 | COc1c(Cl)ccc(Cl)c1C(=O)O | – | inactive
5 | CCNc1nc(N)nc(Cl)n1 | – | inactive
6 | COC(=O)c1ccccc1C(=O)O | – | inactive
7 | CCOC(=O)C(C)Oc1ccc(Oc2nc3ccc(Cl)cc3o2)cc1 (centres undefined) | – | inactive
8 | CCCN(CCC)C(=O)SCC | – | inactive
9 | CC(C)(c1ccc(O)cc1)c1ccc(O)cc1 | – | inactive
10 | C#CCOC(=O)[C@@H](C)Oc1ccc(Oc2ncc(Cl)cc2F)cc1 | – | inactive
11 | CCCCC(CC)CN1C(=O)C2C3C=CC(C3)C2C1=O (centres undefined) | – | inactive
12 | S=C(S)NCCNC(=S)S.[Mn+2].[S-]C([S-])=NCCN=C([S-])[S-].[Zn+2] | 3.67 µM (active) | –
13 | CC(C)(C)[C@@H](O)[C@@H](Cc1ccc(Cl)cc1)n1cncn1 | – | inactive
14 | S=C([S-])NCCNC(=S)[S-].[Mn+2] | 3.4 µM (active) | –
15 | CCC(O)=C1C(=O)CC(C(=O)O)CC1=O (centres undefined) | – | inactive
16 | CSC(=O)c1cccc2nnsc12 | – | inactive
17 | COC(=O)c1ccc(I)cc1S(=O)(=O)NC(=O)Nc1nc(C)nc(OC)n1 | – | inactive
18 | CCCOC(=O)NCCCN(C)C | – | inactive
19 | COCCO | – | inactive
20 | CCCCCOC(=O)COc1cc(N2C(=O)C3=C(CCCC3)C2=O)c(F)cc1Cl | – | inactive
21 | CC1(C)C(C=C(Cl)Cl)C1C(=O)OCc1cccc(Oc2ccccc2)c1 (centres undefined) | – | inactive
22 | Cc1nn(C)c(Oc2ccccc2)c1C=NOCc1ccc(C(=O)OC(C)(C)C)cc1 | – | inactive
23 | CCOC(=O)COc1cc(-n2ncc(C(F)(F)F)c(C)c2=O)c(F)cc1Cl | – | inactive
24 | CCOC(=O)NCCOc1ccc(Oc2ccccc2)cc1 | – | inactive
